Reference: PubChem BioAssay (NCI)
The panel holds about 83,000 compounds, 20% with a hit somewhere; the sample as a whole holds those more often.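 Treatment: one concentration, 48 hours, 96-well format. Scoring: percent growth, with anything below 10 considered active.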 A number with no mark means an inactive call. The source made the active and inactive calls.

Columns and labels:
Assay in all cases: NCI-60 one-dose screen, 48 h (100 = growth as untreated, 0 = no growth, -100 = all killed)
Details in all cases: 10 µM unless noted
[1] = system: NCI-H23 lung
[2] = system: NCI-H226 lung
[3] = system: NCI-H322M lung
[4] = system: HOP-62 NSCLC
[5] = system: NCI-H460 lung
[6] = system: HOP-92 NSCLC
[7] = system: NCI-H522 lung
[8] = system: A549/ATCC NSCLC
[9] = system: 786-0 renal
[10] = system: COLO 205 colon
[11] = system: DU-145 prostate
[12] = system: K-562 leukemia
[13] = system: MALME-3M melanoma
[14] = system: MDA-MB-231 breast
[15] = system: RXF 393 renal
[16] = system: SF-268 CNS
[17] = system: SF-295 CNS
[18] = system: SF-539 CNS
[19] = system: UACC-257 melanoma
[20] = system: M14 melanoma

Structure (SMILES)	growth [1]	growth [2]	growth [3]	growth [4]	growth [5]	growth [6]	growth [7]	growth [8]	growth [9]	growth [10]	growth [11]	growth [12]	growth [13]	growth [14]	growth [15]	growth [16]	growth [17]	growth [18]	growth [19]	growth [20]
Fc1cccc(Oc2ccc(Nc3ncnc4ccc(OCCCN5CCOCC5)cc34)cc2Cl)c1	73.5%	88.1%	37.7%	82.5%	42.5%	54.3%	43.8%	48.3%	51.9%	79.4%	52.5%	3.55% (active)	24.6%	61.4%	55.5%	54.4%	82.7%	88.1%	12.5%	-44% (active)
C#COc1cccc(Nc2c(C#N)cnc3ncc(NC(=O)CCl)cc23)c1	59.6% [6.25 µM]	57.2% [6.25 µM]	53.1% [6.25 µM]	32.8% [6.25 µM]	11.8% [6.25 µM]	54.5% [6.25 µM]	-69.4% [6.25 µM] (active)	31.2% [6.25 µM]	-23.4% [6.25 µM] (active)	17.5% [6.25 µM]	33.2% [6.25 µM]	6.93% [6.25 µM] (active)	76.9% [6.25 µM]	20.9% [6.25 µM]	54% [6.25 µM]	6.32% [6.25 µM] (active)	42.1% [6.25 µM]	-7.95% [6.25 µM] (active)	47.1% [6.25 µM]	41.2% [6.25 µM]
O=C1/C(=C/c2ccccc2Br)COc2ccc(O)cc21	92.5%	100%	93.8%	88.9%	95.3%	104%	31.3%	86.4%	73%	100%	69%	11.9%	84%	73.9%	101%	86.1%	99.1%	80%	99.2%	73.3%
Oc1c(Br)cc(Br)c2ccc(Cn3cc(-c4ccccc4C(F)(F)F)nn3)nc12	106%	98.6%	104%	103%	101%	88.8%	24.6%	99.6%	105%	95.7%	86%	4.64% (active)	89.6%	109%	60.1%	94.1%	104%	97.3%	79%	94.6%
CC1OC(n2c3ccccc3c3c4c(c5c6ccccc6[nH]c5c32)C(=O)N(CCN2CCCC2)C4=O)CC(O)C1O (stereo not given)	41%	43.1%	58.2%	35.2%	-61.3% (active)	86.6%	24.5%	15.3%	18%	24.8%	30.2%	3.65% (active)	72.3%	74.7%	30.7%	37%	26.6%	39.4%	84.5%	38.6%
CCCCNC(=O)CC1=C(C)/C(=C/c2[nH]c(-c3ccc[nH]3)cc2OC)N=C1C	48.6%	36.7%	50%	50.5%	7.8% (active)	-19.8% (active)	17%	12.4%	16.1%	17.2%	34.6%	1.68% (active)	34%	13.5%	59.4%	27%	14.6%	27.8%	5.48% (active)	-43.1% (active)
CCn1cc(C(=O)NNC(=S)Nc2ccc(C)cc2)c(=O)c2ccc(C)nc21	102%	90.1%	80.4%	108%	101%	95.1%	97.3%	91.6%	102%	116%	108%	99%	103%	93.5%	104%	103%	102%	102%	94%	113%
CC1=NC2=Nn3c(c4cnn(-c5ccccc5)c4n/c3=N\N)NN2C(c2ccccc2)=C1	87.5%	90.7%	87.6%	96.1%	88.5%	74.3%	89%	96%	104%	107%	105%	102%	87.9%	88.7%	74%	96.1%	90.7%	94.7%	101%	93.1%
CCOC(=O)c1c(NC(=O)c2ccc(Cl)cc2)sc2c(CN(C)C)c(O)ccc12	88%	96.1%	61.3%	84.6%	71.3%	1.75% (active)	76.5%	69.6%	69.8%	5.48% (active)	82%	8.81% (active)	51.6%	56.4%	64.2%	78.5%	83.5%	56.7%	2.24% (active)	-18.4% (active)
N#Cc1c(-c2ccc(Cl)cc2)c(C#N)c2c(C#N)c(N)nn2c1N	98.1%	86.8%	81.7%	79.5%	86.9%	61%	64.8%	77.4%	86.6%	95.2%	84%	89.3%	106%	71.3%	79.7%	83.7%	83.3%	78%	89.2%	103%
Cc1ccccc1/C=C/C(=O)c1cccc(OCCCOc2cccc(C(=O)/C=C/c3ccccc3C)c2)c1	88.5% [3 µM]	88.9% [3 µM]	106% [3 µM]	114% [3 µM]	99.8% [3 µM]	85.9% [3 µM]	80.5% [3 µM]	86% [3 µM]	103% [3 µM]	110% [3 µM]	102% [3 µM]	73.6% [3 µM]	108% [3 µM]	94.8% [3 µM]	98.3% [3 µM]	99.4% [3 µM]	90.6% [3 µM]	103% [3 µM]	103% [3 µM]	103% [3 µM]
O=C(CSC(=S)n1cnnc1)NC(=O)c1ccccc1	102%	100%	103%	106%	112%	101%	92.4%	114%	104%	119%	105%	89.8%	98.4%	112%	120%	98.6%	106%	100%	113%	98.1%
C1CCC([PH+](C2CCCCC2)C2CCCCC2[PH+](C2CCCCC2)C2CCCCC2)CC1.[Au].[CH-]1CCCCC1C1CCCC[N-]1 (stereo not given)	-31% (active)	-35.1% (active)	-52% (active)	-39.9% (active)	-69.8% (active)	-38.5% (active)	-51% (active)	-56.8% (active)	-64.6% (active)	-62% (active)	-52.8% (active)	-0.185% (active)	-44.3% (active)	-27.6% (active)	-92.4% (active)	-55% (active)	-42.9% (active)	-90.4% (active)	-53.8% (active)	-41.3% (active)
Cn1cc(C(=O)c2nc(-c3c[nH]c4ccccc34)no2)c2cc(F)ccc21	65.1%	75.7%	62.3%	30.5%	14.1%	43.6%	2.36% (active)	40.6%	54.6%	34.7%	72.5%	16.7%	37.3%	57.1%	89.9%	54.9%	20.7%	30%	51.2%	33%
O=C(/C=C/c1cccs1)Nc1ncc(Cc2ccccc2F)s1	47.5%	57.8%	37.9%	22.4%	12.9%	60%	6.23% (active)	29%	30.8%	4.7% (active)	11.4%	24%	40.5%	33.8%	-32.4% (active)	55.9%	9.52% (active)	-4.04% (active)	58.6%	-3.15% (active)
